Screens as filed in PubChem.
Rows were chosen to be rich in hits. Some 19% of all compounds tested hit in one or more screens of this group.
TDP1 inh: blocks human tyrosyl-DNA phosphodiesterase 1. Potency, µM (doses to about 130 µM), actives largely listed as inhibitors. 350,000 compounds, 0.28% hits. recombinant TDP1, AlphaScreen DNA substrate cleavage. Q9NUW8; further: nearly all actives have a fitted effect of over 40% in size
Target sequence (Q9NUW8 whole entry, looked up): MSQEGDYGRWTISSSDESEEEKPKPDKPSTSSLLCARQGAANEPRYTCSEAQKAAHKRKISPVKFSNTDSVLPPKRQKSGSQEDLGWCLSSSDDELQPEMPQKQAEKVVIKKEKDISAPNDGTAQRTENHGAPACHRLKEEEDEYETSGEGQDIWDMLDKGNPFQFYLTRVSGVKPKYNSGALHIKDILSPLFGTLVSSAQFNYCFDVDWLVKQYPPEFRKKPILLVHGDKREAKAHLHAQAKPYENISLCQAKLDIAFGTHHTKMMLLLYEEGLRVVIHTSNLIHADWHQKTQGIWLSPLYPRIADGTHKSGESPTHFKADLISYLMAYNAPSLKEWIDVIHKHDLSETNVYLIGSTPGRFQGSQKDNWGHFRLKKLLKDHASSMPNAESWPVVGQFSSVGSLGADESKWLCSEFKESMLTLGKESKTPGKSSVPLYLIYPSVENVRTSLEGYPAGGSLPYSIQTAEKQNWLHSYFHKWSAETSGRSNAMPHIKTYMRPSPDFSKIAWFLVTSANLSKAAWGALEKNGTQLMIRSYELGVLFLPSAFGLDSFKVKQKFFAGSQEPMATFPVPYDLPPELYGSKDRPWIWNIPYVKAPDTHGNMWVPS
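Here, a 5' biotin and 3' phosphotyrosine-FITC DNA oligonucleotide reports Tdp1 activity: intact substrate bridges AlphaScreen beads, while cleavage leaves a 3' phosphate and drops signal. All incubations at room temperature.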
Giardia kill: Giardia lamblia killing; 340,000 compounds, 0.15% hits; AID 540267; activity change, % at 7.66 µM, hits read low; Giardia lamblia trophozoite viability; in the data active means activity change below about -80%; inconclusive means between about -30% and that limit;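 further: parasites exposed to compound for two days anaerobically before the ATP read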
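ATP-content bioluminescence gauges trophozoite survival. Cells (100/well) receive compound and incubate anaerobically for 48 hrs at 37 deg C; detection reagent follows for 15-30 min at room temperature.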
TDP1 cell noCPT: qHTS for Inhibitors of human tyrosyl-DNA phosphodiesterase 1 (TDP1): qHTS in cells in absence of CPT. 420,000 compounds, 15% hits. AID 686978, 2013. DT40 Tdp1-/- hTDP1 cells, no CPT, ATP luminescence, 48 h. Potency, µM (top dose mostly 46.2 µM), usual class: inhibitors; further: nearly all actives have a fitted effect of over 55% in size
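Cells were dispensed at 400 per well, compounds added by pin tool, plates incubated ≥48 hr at 37 °C, then CellTiter-Glo added for 30 min at room temperature before luminescence reading. Line: DT40 Tdp1-/- complemented with hTDP1; camptothecin omitted.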
IL1B secr inh: blocks inflammasome-driven IL-1 beta release; THP-1 LPS/ATP IL-1B secretion, AlphaLISA, 16 h; active compounds read low; activity change, % at 57.5 µM; 360,000 compounds, 4.7% hits; AID 743279; in the data active means activity change below about -50%; inconclusive means mostly about -30% to -49%
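THP-1 cells pretreated 1 hr with compounds (up to 57.5 uM final), then stimulated with LPS (250 ng/mL final) plus ATP (1.25 mM final); secreted IL-1B measured by AlphaLISA after 16 hr, decreased signal indicating inhibition.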
DT40 TDP1 CPT: DT40-hTDP1 cell growth loss with CPT | AID 686979 | 420,000 compounds, 12% hits | Potency, µM (doses to about 46.2 µM), hits mostly inhibitors | chicken DT40 Tdp1-/-;hTDP1 cells + 20 nM CPT, ATP luminescence, 48 h; further: nearly all actives have a fitted effect of over 55% in size
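Cell growth measured by CellTiter-Glo luminescence after a minimum 48 h, 37 C compound exposure with 20 nM CPT in Tdp1-knockout DT40 cells stably expressing hTDP1, seeded 400/well; qHTS titration format.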
ELG1 repair inh: ELG1-dependent DNA repair inhibition; HEK293T ELG1-luciferase reporter, luminescence, 16 h; DNA damage induced by 5-fluorouridine; Potency, µM (highest dose often 46.1 µM), usual class: inhibitors; 330,000 compounds, 2.3% hits; further: nearly all actives have a fitted effect of over 55% in size
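Step one: seed 2,000 cells per well. Step two: pin-transfer compound or DMSO alongside 5-fluorouridine. Step three: incubate 16 hr, 37 °C, 5% CO2. Step four: add ONE-Glo, wait 30 min, read luminescence.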
Hits are given with their value; - = inactive; ? = inconclusive; . = no result given; ! = not confirmed by another sample. Unless noted, the call rests on the fitted dose curve; in most records, active means well fitted curve in the direction sought with a large enough effect; inconclusive means small, poorly fitted or top-dose-only effect, or another doubt; inactive means no such curve, though single readings can be large; an effect the other way counts as inactive or inconclusive.

SMILES	TDP1 inh	Giardia kill	TDP1 cell noCPT	IL1B secr inh	DT40 TDP1 CPT	ELG1 repair inh
CCOC(=O)CSc1nc2ccc(NC(=O)COc3ccc(F)cc3)cc2s1	-	.	-	.	-	.
C=C[C@@H](C1=CC(=O)C(OC)=C(OC)C1=O)c1ccccc1	-	.	0.73µM	.	1.2µM	.
N#Cc1c(N)[nH]c2ccc(Sc3ccccc3)cc12	.	-	0.731µM	-	0.731µM	.
COc1ccc(-n2ncc3c2ncn2nc(COc4ccc(Cl)cc4)nc32)cc1	-	.	-	.	-	.
COC(=O)c1ccc(OCC(O)Cn2cnc3cc(C)c(C)cc32)cc1 (stereo not drawn)	-	.	9.2µM	.	?	.
CCOc1ccccc1C(=O)N1CCC(n2nnc3cc(C(F)(F)F)ccc32)CC1	-	-	?	-	?	21µM
COc1ccc(OC)c(C(c2nnnn2Cc2ccco2)N2CCN(C)CC2)c1 (stereo not drawn)	-	-	-	-	-	-
CCc1ccccc1N(C(=O)c1snc(C(N)=O)c1N)C(C(=O)NCC1CCCO1)c1ccc(C)o1 (stereo not drawn)	-	-	10µM	-	12µM	-
O=C(Nc1cccc(NC(=O)c2ccc(-c3cccc(Br)c3)o2)c1)c1ccco1	-	-	11.2µM	-59.4	16.4µM	9.2µM
O=C(CSc1n[nH]c(-c2ccccc2)n1)N1CCN(c2ccccc2F)CC1	-	.	?	.	?	.
CCOc1cc(/C=C/c2nc3ccccc3s2)ccc1OCC(=O)N1CCOCC1	-	-	20.6µM	-	-	23.1µM
Cc1ccc(C)c(NC(=O)c2cc(S(=O)(=O)NCCC3=CCCCC3)ccc2F)c1	-	.	21µM	.	?	.
COc1ccc(-c2sc3cc(OC)c(OC)cc3c2C#CCO)cc1	-	-	?	-	18µM	?
COc1ccc(-c2csc(/C(C#N)=C\c3ccc(OC)c([N+](=O)[O-])c3)n2)cc1	-	-	?	-	?	-
COC(=O)c1sc(-c2ccc(Cl)cc2)cc1NC(=O)/C=C/C(=O)O	.	-	6.51µM	-95.0	5.8µM	-
COc1ccc(OC)c(S(=O)(=O)N2CCC(C(=O)NC3CCCCCC3)CC2)c1	.	-	?	-	-	-
CCOC(=O)C1CCCN(C(=O)c2cc3cc(F)ccc3[nH]2)C1 (stereo not drawn)	.	-	?	-	?	?
CCc1c(C)[nH]c2nc3ccccc3n2c1=O	-	-	-	-	-	-
COc1cc(C(=O)N/N=C(\C)Cc2ccccc2)cc(OC)c1OC	-	-	-	-	-	?
COc1cc2c(cc1OC)C(CNC(=O)C=Cc1cc(OC)c(OC)c(OC)c1)C2 (stereo not drawn)	.	.	18.4µM	-	?	.
CCOC(=O)CN(C(=O)CSc1nnc2c(n1)[nH]c1c(C)cc(C)cc12)c1ccccc1	-	.	.	.	.	16.4µM
O=C(CN1C(=O)c2cccc3cccc(c23)C1=O)N1CCN(Cc2ccc3c(c2)OCO3)CC1	-	-	18µM	-	21µM	?
CC/C(=C\c1oc2cc3ccccc3cc2[n+]1CC)Nc1ccccc1	-	-	13µM	-106.8	4.61µM	-
CN(C)Cc1cc(C(C)(C)c2cc(CN(C)C)c(O)c(CN(C)C)c2)cc(CN(C)C)c1O	-	-	-	-62	-	-
CCc1ccc(CNC(=O)C2Cc3cc(S(=O)(=O)N4CCCC4)ccc3N2C(C)=O)cc1 (stereo not drawn)	-	-	-	-	?	-
SMILES	TDP1 inh	Giardia kill	TDP1 cell noCPT	IL1B secr inh	DT40 TDP1 CPT	ELG1 repair inh
O=C(Nc1cccc(C(=O)OCc2cc(=O)n3nc(C4CC4)sc3n2)c1)c1cccc(F)c1	-	.	-	.	-	.
Cc1cc(C)c2c(=O)n3c(nc2c1)C(Cc1ccccc1)NC(=O)c1cc2ccccc2cc1-3 (stereo not drawn)	.	.	?	-	?	.
CCOc1ccc2nc(/N=C/c3c(C)[nH]n(-c4ccc(C)cc4)c3=O)sc2c1	-	-	?	-	16.4µM	?
CCOc1ccc(-n2cc(C(=O)NC(C)C)c3cc(OC)c(OC)cc3c2=O)cc1	-	-	26µM	-	?	?
Cc1ccccc1N(CC(=O)Nc1ccc(S(=O)(=O)N2CCOCC2)cc1)S(C)(=O)=O	-	-	-	-	-	-
O=C(O)c1cccc(O)c1O	.	-	-	-	-	.
COc1ccc(OC)c(NC(=O)c2nc(SCc3ccccc3F)ncc2Cl)c1	-	.	14µM!	.	10µM!	.
COc1ccc2c(CC(=O)Nc3cccc(S(=O)(=O)N4CCOCC4)c3)coc2c1	-	-	?	-	?	?
Cc1cccc(N2CCN(CCCNC(=O)C3CCCN(c4ncnc5c4nc4n5CCCCC4)C3)CC2C)c1 (stereo not drawn)	-	-	11.6µM	-76.7	?	11.6µM
CC(=O)NC(CC(=O)OCC(=O)Nc1ccc2c(c1)OCO2)c1ccccc1 (stereo not drawn)	-	-	-	-	-	-
Cc1ccc(CNS(=O)(=O)c2ccc(F)c(C(=O)Nc3ccc(C)c(F)c3)c2)cc1	-	.	-	.	-	.
O=C(NCCc1csc2nc(-c3ccccc3F)nn12)c1ccccc1C(F)(F)F	-	.	9.2µM	.	7.31µM	.
CC(C)Cc1nc2oc3c(N4CCN(CCO)CC4)ncnc3c2c2c1CCCC2	-	-	13µM	-	13µM	?
